94 sequences from the supplement of paper PMC3334620 can be followed below.

Over roughly 33,000 sequences, “E-score (-0.5 to 0.5)” has its median near -0.01; the highest 2% begin near 0.26. The full list was thinned out, with the highest values kept by preference.

Sequence of UniProt P13574 (P13574 whole entry, the tested form may be a part): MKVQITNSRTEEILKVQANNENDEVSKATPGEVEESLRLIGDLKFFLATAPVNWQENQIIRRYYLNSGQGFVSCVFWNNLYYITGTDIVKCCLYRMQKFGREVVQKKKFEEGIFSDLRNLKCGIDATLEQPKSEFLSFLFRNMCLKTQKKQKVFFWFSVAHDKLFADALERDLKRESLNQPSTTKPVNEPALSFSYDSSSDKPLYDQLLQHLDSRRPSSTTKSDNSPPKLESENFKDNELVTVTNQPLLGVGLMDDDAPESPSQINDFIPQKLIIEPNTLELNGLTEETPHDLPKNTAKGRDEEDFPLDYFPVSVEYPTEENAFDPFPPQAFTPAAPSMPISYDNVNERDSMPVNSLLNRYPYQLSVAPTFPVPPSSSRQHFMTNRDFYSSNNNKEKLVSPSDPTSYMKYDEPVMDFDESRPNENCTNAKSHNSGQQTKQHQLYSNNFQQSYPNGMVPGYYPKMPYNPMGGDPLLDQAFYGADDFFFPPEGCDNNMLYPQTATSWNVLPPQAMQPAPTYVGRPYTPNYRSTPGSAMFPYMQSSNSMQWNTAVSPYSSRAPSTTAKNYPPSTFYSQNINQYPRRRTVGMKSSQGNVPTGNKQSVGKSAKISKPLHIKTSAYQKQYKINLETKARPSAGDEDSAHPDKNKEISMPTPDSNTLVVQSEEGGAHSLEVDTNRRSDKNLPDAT

In the assay the target is Ste12 (UniProt P13574). Briefly: PBM E-score (8-mer binding enrichment) (E-score (-0.5 to 0.5)); higher = stronger / more preferred TF binding. To be noted: protein concentration: 200 nM; construct: GST-DNA-binding domain. The gist of the method:
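For each ungapped eight-base word taken together with its reverse complement, the Universal PBM Analysis Suite assigned an E-score. Binding data came from GST-tagged yeast transcription factors, applied at about 100-200 nM, on universal all-10-mer Agilent arrays made double-stranded by primer extension. Fluorescent anti-GST marked bound protein, and scans were normalised with masliner.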
With ATCCTACG, the “PBM E-score” value is -0.141.
With GAATTCTA the figure was 0.107; with AAATTAAA, 0.206; with GTATGGAC, -0.0968.
Next, ACGTAGCG: -0.0127; AGCTGAAC: -0.288.
With ACAAAGCA the figure was 0.29; with AGTCCCAC, -0.133; with CGGCTGGC, -0.117.
Turning to CTATATAC, the “PBM E-score” value was 0.162.
Next, GTGTAAGA: 0.058; TATTAACA: 0.164; AAGTCACC: -0.0787.
With CACCCTGA the figure was -0.00848; with AAAGATAG, -0.0536.
With CAAACGCA the figure was -0.133.
Consider CTTAAAAC, for which the “PBM E-score” value was found to be 0.352.
With CTTCAAAC, the “PBM E-score” value turned out to be 0.218.
In the case of GACTACTC, the “PBM E-score” value came to -0.0788.
With AGGGGCGC the figure was 0.0204; with CACCATAA, 0.136.
Next, GGCGCTCA: -0.066; AAACATGG: 0.206; GACCATGC: -0.139.
On to ACTTTAAA, for which the “PBM E-score” value worked out at 0.275.
With AAATTTTA the figure was 0.132.
For CAGATCAA, the “PBM E-score” value was 0.00349.
Regarding TCATAAAA, the “PBM E-score” value came out at 0.231.
With TTAACAAA the figure was 0.246; with CATGAAAA, 0.237.
With CTCCCGTC the figure was 0.0578; with AATAAACG, 0.0508; with GACTCCCC, -0.26.
With ATGTAACC the figure was 0.143; with ACCCCACG, -0.159.
In the case of CGGAAAAC, the “PBM E-score” value is 0.0342.
Regarding ACGGCAAT, the “PBM E-score” value is 0.0277.
With CTTTAGCC the figure was -0.029; with ATATTAAC, 0.285.
In the case of ACATGCAT, the “PBM E-score” value was 0.0142.
For the sequence AGGTTTTC, the “PBM E-score” value is 0.241.
Take ATAGAAAC: the “PBM E-score” value worked out at 0.189.
Regarding GTTACAAA, the “PBM E-score” value is 0.384.
Next, AACCTAAA: 0.324; TCCTAAGA: -0.00559.
With AGCGCAAG the figure was -0.0674; with CAATCTCC, -0.00169; with GAAACGAC, 0.317.
With AGTATACA the figure was -0.108.
On to AAATAGAT, for which the “PBM E-score” value came to 0.275.
With AGCTAGAA, the “PBM E-score” value is -0.0198.
In the case of ACAATTAC, the “PBM E-score” value was 0.087.
As for CCCGCGAG, the “PBM E-score” value was 0.119.
With CGCCAATA the figure was 0.036; with CTTCTAAC, -0.0172.
Next, AGTCCACA: -0.173; AACGTTTC: 0.328.
Turning to TCTTGACA, the “PBM E-score” value is -0.0432.
With GAAAACAA the figure was 0.197; with CTCACCAA, 0.284.
In the case of AGAAACAT, the “PBM E-score” value came to 0.32.
TGGCCCCA: the “PBM E-score” value was -0.094.
For the sequence GCCTGCGC, the “PBM E-score” value was -0.119.
Next, GGGTAAAC: 0.119; AGATGAAC: 0.098; CAAAACGA: 0.272.
Next, GCATTTAA: 0.12; CTTTGTAA: 0.152; GGATTAAA: 0.274.
With ATAATAAA, the “PBM E-score” value was 0.255.
Next, AGAAGACA: -0.132.
Next, CGCCCCAG: 0.0509.
Regarding AGGCGGGG, the “PBM E-score” value worked out at 0.269.
Next, CACACTTC: 0.00873; ACATTTAA: 0.32; CATTTTAG: 0.267.
With ATGTTGCG, the “PBM E-score” value came out at 0.139.
With AAAAACAC the figure was 0.233; with CCTAGACG, -0.134; with CTCTCAAA, 0.0271.
With AACAAACC the figure was 0.116; with ACATCCCT, -0.0649.
As for CGTGAAAC, the “PBM E-score” value stood at 0.364.
With GAGTTTCC the figure was -0.00944; with CGATTAAA, 0.073; with CCTCGCAA, 0.18.
For CACTGAAG, the “PBM E-score” value turned out to be -0.03.
For CCTTGAAA, the “PBM E-score” value was 0.21.
Next, CTGAACGA: -0.167; TCCTAGCA: -0.0629; GTCTGAAA: 0.314.
With AATTGAGT the figure was 0.195; with GGGATAAC, -0.0162; with TACACGTA, -0.00219.
